Drawing on PubChem BioAssay, this text covers z-score and composite z-score for 18 compounds.

The nature of assay [1]: optical density shifts of acrAB sulA E. coli – strain DRC41, OD650, 48 h, E. coli filamentation inducer project, primary screen (AID 1152).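 Also: E. coli MC1000 strain DRC41 lacking acrAB efflux pump and sulA.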 Particulars: higher = more signal, called active from +8 up or from −8 down.
Assay [2] is described as follows: probe aLefty1 binding on compound microarray – biochemical, small-molecule microarray, 635/667 nm fluorescence, primary screen (AID 1153).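 Also: score merges spot fluorescence with signal-to-noise ratio from the scanned slide images.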 Particulars: higher = more signal.
The nature of assay [3]: plasmodial surface anion channel blockers, osmotic lysis – cell-based, P. falciparum Indochina, OD700, 1 h, primary screen (AID 1154). Particulars: P. falciparum Indochina infected RBC osmotic lysis, higher = more signal, called active from +8 up or from −8 down.
Assay [4] is described as follows: plasmodial surface anion channel blockers, osmotic lysis – cell-based, P. falciparum Indochina, OD700, 2 h, primary screen (AID 1155).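 Also: lysis reports solute entry through the parasite surface anion channel PSAC.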 Particulars: P. falciparum Indochina infected erythrocytes, higher = more signal, called active from +8 up or from −8 down.
Assay [5] is described as follows: changes in parasitized red cell lysis, either direction – P. falciparum Indochina, OD700, 3 h, PSAC antagonist project, primary screen (AID 1156). Particulars: P. falciparum-infected erythrocytes, osmotic lysis, higher = more signal, called active from +8 up or from −8 down.
Assay [6] can be described thus: plasmodial surface anion channel blockers, osmotic lysis – cell-based, P. falciparum Indochina, OD700, 18 h, primary screen (AID 1157). Particulars: P. falciparum Indochina infected erythrocytes, osmotic lysis OD700, 18 h; higher = more signal, called active from +8 up or from −8 down.
Assay [7] is described as follows: S6 kinase pathway phospho-S6 level changes – cell-based, A549, cytoblot, luminescence, serum-stimulated, primary screen (AID 1158).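 Also: serum-stimulated A549 lung adenocarcinoma cells; signal is phosphorylated S6 detected by cytoblot immunostaining with HRP secondary.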 Particulars: 5 h, higher = more signal.
In assay [8] the target is NADPH oxidase 2 (Homo sapiens) (UniProt P04839). Description: compounds shifting NOX2 Amplex Red fluorescence – cell-based, HEK293-NOX2, PMA-stimulated, NOX inhibitor project, primary screen (AID 1159). Also: test concentration not given here. Particulars: 45 min, higher = more signal, called active from +8 up or from −8 down.
In assay [9] the target is NADPH oxidase 4 (Homo sapiens) (UniProt Q9NPH5). In words: compounds shifting NOX4 Amplex Red fluorescence – cell-based, HEK293-NOX4, tetracycline-induced, NOX inhibitor project, primary screen (AID 1160). Particulars: HEK293-NOX4, Amplex Red H2O2 fluorescence, 45 min; higher = more signal, called active from +8 up or from −8 down.
Assay [10] concerns the target NADPH oxidase 5 (Homo sapiens) (UniProt Q96PH1). Description: compounds shifting NOX5 Amplex Red fluorescence – cell-based, HEK293-NOX5, NOX inhibitor project, primary screen (AID 1161). Particulars: HEK293-NOX5, ionomycin, 45 min, higher = more signal.

Activity calls are given as the source filed them.

Sequence of NADPH oxidase 4 (Homo sapiens) (Q9NPH5 whole entry, looked up): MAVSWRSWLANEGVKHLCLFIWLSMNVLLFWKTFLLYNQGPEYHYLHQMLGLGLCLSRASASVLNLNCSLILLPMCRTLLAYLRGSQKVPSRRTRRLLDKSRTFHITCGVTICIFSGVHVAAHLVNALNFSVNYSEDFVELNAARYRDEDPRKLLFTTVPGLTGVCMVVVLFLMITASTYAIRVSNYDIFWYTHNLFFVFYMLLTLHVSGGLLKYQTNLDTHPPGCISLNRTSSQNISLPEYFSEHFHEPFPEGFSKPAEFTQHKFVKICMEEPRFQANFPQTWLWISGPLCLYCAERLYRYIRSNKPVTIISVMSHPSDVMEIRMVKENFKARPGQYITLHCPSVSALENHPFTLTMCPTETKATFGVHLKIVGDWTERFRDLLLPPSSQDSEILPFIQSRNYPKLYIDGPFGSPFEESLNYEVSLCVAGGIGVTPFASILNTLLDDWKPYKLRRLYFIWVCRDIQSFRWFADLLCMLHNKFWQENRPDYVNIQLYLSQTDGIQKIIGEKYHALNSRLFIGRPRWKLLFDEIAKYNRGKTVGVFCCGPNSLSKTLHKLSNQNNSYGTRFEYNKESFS
Sequence of NADPH oxidase 2 (Homo sapiens) (P04839 whole entry, looked up): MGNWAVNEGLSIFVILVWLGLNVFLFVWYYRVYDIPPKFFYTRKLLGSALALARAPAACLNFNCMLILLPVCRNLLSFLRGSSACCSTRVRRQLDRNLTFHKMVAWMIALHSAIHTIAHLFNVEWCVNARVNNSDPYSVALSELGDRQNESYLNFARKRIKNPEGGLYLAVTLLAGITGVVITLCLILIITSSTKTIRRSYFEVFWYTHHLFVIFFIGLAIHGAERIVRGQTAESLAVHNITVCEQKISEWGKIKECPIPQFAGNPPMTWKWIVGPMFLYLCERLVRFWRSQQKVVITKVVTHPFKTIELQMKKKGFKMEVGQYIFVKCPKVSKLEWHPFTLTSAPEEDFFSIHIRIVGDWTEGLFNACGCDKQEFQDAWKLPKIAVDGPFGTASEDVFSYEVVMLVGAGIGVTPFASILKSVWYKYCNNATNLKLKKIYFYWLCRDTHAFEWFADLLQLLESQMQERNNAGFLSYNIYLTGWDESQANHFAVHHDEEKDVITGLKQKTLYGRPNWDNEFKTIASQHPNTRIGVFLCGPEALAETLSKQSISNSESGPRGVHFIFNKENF
Sequence of NADPH oxidase 5 (Homo sapiens) (Q96PH1 whole entry, looked up): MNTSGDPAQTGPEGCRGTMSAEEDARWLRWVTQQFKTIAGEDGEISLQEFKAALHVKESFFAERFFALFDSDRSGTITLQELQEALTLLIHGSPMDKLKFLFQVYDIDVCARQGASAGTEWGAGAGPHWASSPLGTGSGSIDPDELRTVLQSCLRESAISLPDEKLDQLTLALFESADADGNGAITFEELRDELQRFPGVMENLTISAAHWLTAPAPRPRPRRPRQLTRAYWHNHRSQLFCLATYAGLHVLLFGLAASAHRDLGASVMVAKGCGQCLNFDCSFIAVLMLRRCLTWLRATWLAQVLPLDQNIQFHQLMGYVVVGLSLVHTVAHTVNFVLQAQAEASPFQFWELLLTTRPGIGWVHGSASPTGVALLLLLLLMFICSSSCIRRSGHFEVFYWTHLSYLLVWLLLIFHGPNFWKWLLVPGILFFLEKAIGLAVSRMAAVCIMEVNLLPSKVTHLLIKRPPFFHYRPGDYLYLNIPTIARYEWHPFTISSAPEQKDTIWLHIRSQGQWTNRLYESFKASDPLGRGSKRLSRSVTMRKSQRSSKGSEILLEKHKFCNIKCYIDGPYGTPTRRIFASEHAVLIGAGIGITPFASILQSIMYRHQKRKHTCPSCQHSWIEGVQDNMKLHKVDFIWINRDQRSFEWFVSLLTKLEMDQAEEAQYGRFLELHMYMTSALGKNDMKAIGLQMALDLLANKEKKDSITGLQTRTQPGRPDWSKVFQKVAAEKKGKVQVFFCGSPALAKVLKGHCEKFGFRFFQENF

In the case of `COCCOC(=O)N1C(=O)[C@@]2(c3ccccc31)[C@H](c1ccc(O)cc1)N1[C@H](c3ccccc3)[C@H](c3ccccc3)OC(=O)[C@H]1[C@@H]2C(=O)NC[C@H](O)c1ccccc1`, the z-score in assay [1] was 0.0221 (inactive); in assay [3], 1.06 (inactive); in [4] it was 0.664 (inactive); in assay [5], 0.515 (inactive); in assay [6], 0.563 (inactive); in assay [7], 0.104. For the same compound, the z-score in assay [8] is 0.873 (inactive); in assay [9] it was 0.0245 (inactive); in assay [10], 0.604. The compound further returned a composite z-score in [2] of 0.132.

On to `COc1ccc(C(=O)Nc2cccc(CN3C(=O)[C@]4(O[C@H](CCO)[C@@H]([Si](C)(C)c5ccc(OC)cc5)[C@@H]4C)c4ccccc43)c2)cc1`, for which the z-score was -0.172 (inactive) in assay [1]; 2.54 (inactive) in assay [3]; 1.45 (inactive) in assay [4]; 0.374 (inactive) in [5]; 1.85 (inactive) in [6]; -0.59 in assay [7]. In addition, the z-score in [8] was -6.65 (inactive); in assay [9], -2.74 (inactive); in assay [10], -3.1. The composite z-score in [2] turned out to be 0.0698.

As to `C=CCOC(=O)[C@H]1[C@@H]2C(=O)O[C@@H](c3ccccc3)[C@@H](c3ccccc3)N2[C@@H](c2ccc(OCCOC(=O)[C@@H]3C[C@@H]4C(=O)N5CCC[C@H]5C(=O)N4[C@@H]3c3cccc(OCCO)c3)cc2)[C@]12C(=O)Nc1ccccc12`, the z-score in [1] was -0.152 (inactive); in assay [3] it was 3.47 (inactive); in [4], 1.16 (inactive); in assay [5] it was 3.5 (inactive); in [6] it was 0.671 (inactive); in [7] it was 0.605. Besides, the z-score was 2.26 (inactive) in assay [8], 0.917 (inactive) in [9] and 0.15 in assay [10]. Further, the composite z-score in assay [2] was 0.603.

Take `COC(=O)[C@@]1(Cc2ccc(F)cc2)[C@H]2c3cc(C(=O)N(C)C)n(Cc4ccc(S(C)(=O)=O)cc4)c3C[C@H]2CN1C(=O)c1ccccc1`: the z-score in assay [1] was -0.367 (inactive); in [3], 1.32 (inactive); in assay [4] it was 0.495 (inactive); in [5] it was 1.01 (inactive); in assay [6], 0.739 (inactive); in [7] it was -0.594. Further, the z-score in assay [8] was 0.713 (inactive); in assay [9], 0.668 (inactive); in [10], 0.274. Moreover, the composite z-score in assay [2] stood at 0.277.

`COc1cc(OC)c(C(O)C2C=CC3C(=O)NC(=O)C3N2Nc2ccc(Cl)cc2Cl)cc1Br` (stereo not given): the z-score was -2.02 (inactive) in assay [1]; 4.81 (inactive) in [3]; 1.4 (inactive) in [4]; -0.372 (inactive) in [5]; 1.84 (inactive) in assay [6]; -0.924 in assay [7]. The figures for the z-score in assay [8], in assay [9] and in assay [10] were -0.603 (inactive), -5.17 (inactive) and -1.12, respectively. The composite z-score in assay [2] is 0.689.

For the compound `O=C1O[C@H](c2ccccc2)[C@H](c2ccccc2)N2[C@H]1[C@@H](C(=O)O)[C@]1(C(=O)Nc3ccc(C#CCCO)cc31)[C@H]2c1ccc(O)cc1`, the z-score in assay [1] is 1.4 (inactive); in assay [3], 1.43 (inactive); in assay [4] it was 0.4 (inactive); in assay [5], 0.735 (inactive); in [6], 0.531 (inactive); in [7], 0.282. The z-score was -0.185 (inactive) in [8], -0.455 (inactive) in [9] and 0.157 in assay [10]. Also, the composite z-score in assay [2] came out at 0.334.

Regarding `C=CCN1C(=O)[C@@]2(O[C@@H](CCO)[C@H]([Si](C)(C)c3ccc(OC)cc3)[C@H]2C)c2cc(NC(=O)c3ccc(OC)cc3)ccc21`, the z-score in assay [1] is -0.0564 (inactive); in assay [3], 23.3 (active); in assay [4], 6.69 (inactive); in assay [5], 0.978 (inactive); in assay [6], 1.75 (inactive); in assay [7], 0.26. The z-score was -3.81 (inactive) in assay [8], -0.905 (inactive) in assay [9] and -0.695 in assay [10]. Also, in assay [2], the composite z-score was -0.147.

For `C=CCOC(=O)[C@H]1[C@@H]2C(=O)O[C@@H](c3ccccc3)[C@@H](c3ccccc3)N2[C@@H](c2ccc(OCCOC(=O)[C@@H]3C[C@@H]4C(=O)N[C@@H](CCCC[N+](C)(C)C)C(=O)N4[C@@H]3c3ccc(O)cc3)cc2)[C@]12C(=O)Nc1ccccc12`, the z-score in assay [1] was 0.443 (inactive); in assay [3] it was -0.906 (inactive); in assay [4], -0.689 (inactive); in assay [5] it was 4.3 (inactive); in assay [6], -1.58 (inactive); in assay [7], 1.28. For the same compound, the z-score in [8] is 2.42 (inactive); in [9], 0.568 (inactive); in [10], 1.41. In [2], the composite z-score was 0.0104.

Regarding `CN1C(=O)[C@]2(Cc3ccccc3)N=C(c3ccc(OCCCO)cc3)O[C@@H]2c2ccccc21`, the z-score in [1] is -0.105 (inactive); in assay [3] it was 33.7 (active); in [4], 32.4 (active); in assay [5], 2.34 (inactive); in assay [6] it was 3.54 (inactive); in [7], 0.435. Also, the figures for the z-score in assay [8], in assay [9] and in assay [10] were -2.02 (inactive), -0.608 (inactive) and -1.93, respectively. In addition, the composite z-score in [2] was -0.157.

As for `CCOC(=O)C[C@H]1[C@H](OC(=O)Cc2ccc3c(c2)OCO3)[C@@H](NC(=O)c2ccc(-c3ccccc3)cc2)c2cc(OCCCO)ccc2N1C(=O)Cc1ccc(OC)cc1`, the z-score in assay [1] is 2.84 (inactive); in assay [3], 25.4 (active); in [4], 11.2 (active); in [5], -0.67 (inactive); in [6], 0.464 (inactive); in assay [7] it was 1.74. The z-score in assay [8] was -1.35 (inactive); in assay [9], 1.26 (inactive); in assay [10], 2.24. The compound further yielded a composite z-score in [2] of 0.123.

Regarding `[N-]=[N+]=Nc1ccccc1[C@H]1OC(c2ccc(OCCCO)cc2)=N[C@@]1(Cc1ccccc1)C(=O)O`, the z-score is 0.409 (inactive) in assay [1]; 32 (active) in [3]; 27.2 (active) in assay [4]; 1.65 (inactive) in [5]; 7.43 (inactive) in [6]; -0.259 in [7]. Also, the figures for the z-score in [8], in assay [9] and in [10] were -0.0311 (inactive), 1.5 (inactive) and 1.75, respectively. In [2], this compound had a composite z-score of 0.346.

Consider `CCCN1C(=O)[C@]2(CCS(=O)(=O)c3ccccc3)N=C(c3ccc(OCCCO)cc3)O[C@@H]2c2ccccc21`, for which the z-score in assay [1] was 1.51 (inactive); in assay [3], 29.3 (active); in assay [4] it was 21.2 (active); in assay [5], 1.31 (inactive); in assay [6] it was 0.471 (inactive); in [7] it was 1.42. Further, the values for the z-score in [8], in assay [9] and in [10] were -1.5 (inactive), -0.284 (inactive) and -1.17, respectively. In assay [2], the composite z-score amounted to 0.497.

In the case of `C=C(CCCC)/C(=C/C[C@@H](OC(C)=O)c1ccccc1OCCO)c1cnc2ccccc2c1`, the z-score in [1] is -0.19 (inactive); in [3], 21.1 (active); in [4], 4.29 (inactive); in [5] it was 1.96 (inactive); in assay [6], 1.39 (inactive); in assay [7], 0.132. For the same compound, the results for the z-score in assay [8], in assay [9] and in assay [10] were -1.87 (inactive), -1.61 (inactive) and -1.79, respectively. The composite z-score in assay [2] turned out to be 0.082.

Turning to `C#CCN(CC=C(C)C)[C@H](CO)c1ccccc1`, the z-score in assay [1] was 0.0373 (inactive); in assay [3], -0.214 (inactive); in assay [4], -1.3 (inactive); in assay [5], -0.717 (inactive); in assay [6], -2.12 (inactive); in [7], 1.22. Moreover, the z-score is -0.0535 (inactive) in [8], -0.102 (inactive) in assay [9] and -1.84 in [10]. The same compound yielded a composite z-score in assay [2] of 0.213.

Turning to `Cc1ccc(S[C@]2(C(=O)NC(C)C)CC(=O)N(Cc3ccccc3Cl)[C@@H]2c2ccc(CO)cc2I)cc1`, the z-score in assay [1] was -0.462 (inactive); in assay [3], 11.2 (active); in [4] it was 1.44 (inactive); in [5], 0.681 (inactive); in [6] it was 0.377 (inactive); in assay [7], -0.487. Moreover, the z-score in [8] was 0.769 (inactive); in assay [9], -1.51 (inactive); in assay [10], 0.183. The composite z-score in [2] is 0.0023.

Turning to `C=CCNC(=O)[C@H]1[C@@H]2C(=O)O[C@@H](c3ccccc3)[C@@H](c3ccccc3)N2[C@@H](c2ccc(OCCO)cc2)[C@]12C(=O)Nc1ccc(C#CC3=CCCCC3)cc12`, the z-score in [1] was 0.951 (inactive); in assay [3], 2.36 (inactive); in assay [4] it was 1.66 (inactive); in [5], -1.04 (inactive); in assay [6], 1.4 (inactive); in [7], -0.571. Further, the z-score in assay [8] was 1.24 (inactive); in [9] it was -1.05 (inactive); in assay [10], 1.02. In assay [2], this compound registered a composite z-score of -0.101.

On to `O=C1c2ccccc2[C@](Cc2ccccc2I)(C(=O)NC2CC2)[C@H](c2ccc(CO)cc2)N1Cc1ccccc1`, for which the z-score in assay [1] is -0.102 (inactive); in [3] it was 5.07 (inactive); in assay [4], 0.602 (inactive); in assay [5] it was 1.67 (inactive); in assay [6], 0.181 (inactive); in assay [7], -0.132. Moreover, the z-score is -0.163 (inactive) in [8], -0.127 (inactive) in [9] and -0.768 in [10]. This compound displayed a composite z-score in assay [2] of 0.284.

On to `COc1ccc([Si](C)(C)[C@H]2[C@H](CCn3cc([C@H](O)c4ccccc4)nn3)O[C@@]3(C(=O)N(Cc4cccc(N5CCOC5=O)c4)c4ccccc43)[C@@H]2C)cc1`, for which the z-score in [1] was -0.454 (inactive); in assay [3], 26.1 (active); in assay [4] it was 9.3 (active); in assay [5], -0.295 (inactive); in assay [6] it was 1.4 (inactive); in assay [7], 0.17. Moreover, the z-score in assay [8] was 0.0189 (inactive); in assay [9], 2.51 (inactive); in assay [10] it was 2.28. The composite z-score in [2] was -0.249.
